The list is not random: actives were taken first. Their share in the collection is about 6.8%.
NADH coupling = inhibitors of PK/LDH coupling enzymes, profiling panel, artefact control, biochemical, MLSMR library. IC50, µM (highest dose often 10 µM), for the others: at the highest dose inhibition. coupled PK/LDH NADH assays, four targets. AID 774, 2007. 0.02% of 65,000 active;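 active = single-dose screening hits from any of four coupled enzyme assays that gave an IC50 when retested across doses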;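 also: the DPM-DC format reads NADH fluorescence rather than 340 nm absorbance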
DPM-DC inhibit = S. pneumoniae DPM-DC inhibitors, primary screen, biochemical, PK/LDH-coupled NADH fluorescence; diphosphomevalonate decarboxylase (Streptococcus pneumoniae D39); purified DPM-DC; calls only at 10 µM; 0.49% of 65,000 active; AID 556, 2006;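 active = the 320 compounds with the highest percent inhibition in the single-dose primary screen, excluding strongly autofluorescent ones, cut at about 32% in these data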;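 also: kinetic rate of NADH fluorescence loss reporting ADP formed by the decarboxylase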
Abs 340nm = compound light absorbance at 340 nm, profiling panel, artefact control, biochemical, MLSMR library, data from PS, PMK, MK assays | AID 708, 2007 | 65,000 tested, under 10 active | fold change at 10 µM | compound absorbance at 340 nm, fold over control;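 active = at 10 µM dose, initial 340 nm absorbance at least 2 fold that of control wells; inactive = change under 2 fold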;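 also: initial absorbance extrapolated from kinetic A340 decline of NADH oxidation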
Fluor 339 460 = intrinsic fluorescence of library compounds, ex339/em460 – biochemical, MLSMR library, data from DPM-DC assay, artefact control, profiling panel. 5.5% of 65,000 active. fluorescence fold increase at 10 µM. compound autofluorescence, ex339/em460 nm, NADH buffer; hits give high values; 1 = no-compound wells, NADH background;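 active = at 10 µM, mean starting fluorescence two-fold or more over control wells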;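 also: signal is the first read of a kinetic run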
Spn MK inh = S. pneumoniae MK inhibitors, primary screen, biochemical, PK/LDH-coupled NADH absorbance | inhibition, % at 10 µM | mevalonate kinase [Streptococcus pneumoniae D39] | AID 555, 2006 | purified MK, PK/LDH-coupled NADH absorbance 340 nm | 0.48% of 65,000 active;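 active = ranked among the strongest by inhibition in the single 10 µM screen, a fixed top-ranked set picked for dose follow-up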
Spn PMK inh = S. pneumoniae PMK inhibitors, primary screen, biochemical, mevalonate pathway, pilot trial included; purified PMK, PK/LDH-coupled NADH absorbance 340 nm; inhibition, % at 10 µM; 0.49% of 65,000 active;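 active = top-ranked compounds by inhibition in the single 10 µM screen, taking a fixed number of the strongest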;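 also: 0% = full reaction with DMSO carrier and 100% = background rate without enzyme reaction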
Active calls of the source: *; [ ] = remark or other dose.

COC(=O)C1=C2SC(C)C(=O)N2C(N)=C(C#N)C1c1ccc(OC)c(OC)c1 (centres undefined) was read as NADH coupling 2.0%, DPM-DC inhibit inactive, Abs 340nm 1.08, Fluor 339 460 0.84, Spn MK inh 0.0 and Spn PMK inh 5.0.
Screening CCOc1ccc(Cc2nc(C)c(CC(=O)N3CCOCC3)c(=O)[nH]2)cc1 returned NADH coupling 4.0%, DPM-DC inhibit inactive, Abs 340nm 1.03, Fluor 339 460 1.04, Spn MK inh 7.0 and Spn PMK inh 6.0.
Screening CCc1nc(NCC2CCCO2)c(C#N)c2c1COC(C)(C)C2 (centres undefined) returned NADH coupling 7.0%, Abs 340nm 1.02, Fluor 339 460 2.33*, Spn MK inh 0.0 and Spn PMK inh 13.0.
For CCOC(=O)CC(=O)CSc1[nH]c(=O)cc(C)c1C#N the results were NADH coupling 3.0%, DPM-DC inhibit inactive, Abs 340nm 1.02, Fluor 339 460 1.06, Spn MK inh 7.0 and Spn PMK inh 0.0.
O=c1c2ccccc2nc2n1CCCCC2 was read as NADH coupling 5.0%, DPM-DC inhibit inactive, Abs 340nm 1.01, Fluor 339 460 1.04, Spn MK inh 7.0 and Spn PMK inh 8.0.
For CCOC(=O)N1CCN(C(=O)c2ccc3c(c2)NC(=O)C(N2CCOCC2)S3)CC1 (centres undefined) the results were NADH coupling 6.0%, DPM-DC inhibit inactive, Abs 340nm 1.01, Fluor 339 460 1.09, Spn MK inh 5.0 and Spn PMK inh 13.0.
CN1CCCN(Cc2ccccc2C(F)(F)F)CC1 was read as NADH coupling 22.0%, DPM-DC inhibit inactive, Abs 340nm 1.07, Fluor 339 460 1.14, Spn MK inh 57.0* and Spn PMK inh 10.0.
Screening Cc1cc(O)c(-c2n[nH]c3c2C(c2cccc(O)c2)N(Cc2cccnc2)C3=O)cc1Cl (centres undefined) returned NADH coupling 2.0%, DPM-DC inhibit inactive, Abs 340nm 1.04, Fluor 339 460 1.12, Spn MK inh 1.0 and Spn PMK inh 6.0.
CC(C)(C)N1C(=O)Cc2c1nc(N)c1c(N)nc(N3CCCCC3CO)c(C#N)c21 (centres undefined) was read as NADH coupling 8.0%, Abs 340nm 1.03, Fluor 339 460 4.85*, Spn MK inh 0.0 and Spn PMK inh 15.0.
Screening COCCCn1cnc2c(c1=O)c1nc3ccccc3nc1n2-c1ccccc1 returned NADH coupling 11.0%, DPM-DC inhibit inactive, Abs 340nm 1.12, Fluor 339 460 3.13*, Spn MK inh 6.0 and Spn PMK inh 11.0.
CCOc1ccc2[nH]c(=O)c(CN(CCO)C(=O)c3ccc(F)cc3)cc2c1 was read as NADH coupling 15.0%, DPM-DC inhibit inactive, Abs 340nm 1.08, Fluor 339 460 3.35*, Spn MK inh 17.0 and Spn PMK inh 2.0.
For Cc1ccc(NCc2nnc(SCC(N)=O)n2CCc2ccccc2)cc1 the results were NADH coupling 5.0%, DPM-DC inhibit inactive, Abs 340nm 0.97, Fluor 339 460 1.08, Spn MK inh 6.0 and Spn PMK inh 9.0.
Screening CC(=O)Nc1cccc(NC(=O)CSc2nnnn2Cc2ccccc2)c1 returned NADH coupling 35.0%, DPM-DC inhibit active, Abs 340nm 0.97, Fluor 339 460 0.41 and Spn PMK inh 7.0.
Screening Cc1cc(=O)[nH]c2c(C)c(Cl)ccc12 returned NADH coupling 7.0%, DPM-DC inhibit inactive, Abs 340nm 1.03, Fluor 339 460 1.15, Spn MK inh 6.0 and Spn PMK inh 9.0.
For O=c1c[n+]([O-])c2ccccc2n1OCc1ccccn1 the results were NADH coupling 1.0%, DPM-DC inhibit inactive, Abs 340nm 1.03, Fluor 339 460 1.18, Spn MK inh 0.0 and Spn PMK inh 0.0.
`Cc1cc(N2CCCC2)n2nc(C)nc2n1` gave NADH coupling 4.0%, DPM-DC inhibit inactive, Abs 340nm 1.02, Fluor 339 460 1.09, Spn MK inh 6.0 and Spn PMK inh 5.0.
`Cc1cc(N2CCCCC2)n2ncc(-c3ccccc3)c2n1` gave NADH coupling 7.0%, DPM-DC inhibit inactive, Abs 340nm 1.04, Fluor 339 460 2.54*, Spn MK inh 10.0 and Spn PMK inh 12.0.
Screening Cc1ccc(OCCCN(C)C)c(Br)c1 returned NADH coupling 19.0%, DPM-DC inhibit inactive, Abs 340nm 1.05, Fluor 339 460 1.1, Spn MK inh 45.0* and Spn PMK inh 13.0.
Cc1cc(C)c(C#N)c(N2CCCC(C(N)=O)C2)n1 (centres undefined) was read as NADH coupling 6.0%, Abs 340nm 1, Fluor 339 460 4.14*, Spn MK inh 2.0 and Spn PMK inh 9.0.
For Clc1cccc(-c2ccc(/C=N/n3cnnc3)o2)c1 the results were NADH coupling 3716µM*, DPM-DC inhibit active, Abs 340nm 1.26, Fluor 339 460 1.23, Spn MK inh 7.0 and Spn PMK inh 0.0.
Screening CCOc1ccccc1CN1CCN(S(=O)(=O)CC)CC1 returned NADH coupling 23.0%, DPM-DC inhibit inactive, Abs 340nm 1.03, Fluor 339 460 1, Spn MK inh 58.0* and Spn PMK inh 10.0.
Screening Cc1ccccc1-n1c(SCc2c(C)noc2C)nnc1-c1c[nH]c2ccccc12 returned NADH coupling 1.0%, DPM-DC inhibit inactive, Abs 340nm 1.01, Fluor 339 460 1.09, Spn MK inh 2.0 and Spn PMK inh 0.0.
For CS(=O)(=O)N1CCCC(C(=O)NCCCN2CCOCC2)C1 (centres undefined) the results were NADH coupling 6.0%, DPM-DC inhibit inactive, Abs 340nm 0.99, Fluor 339 460 1.07, Spn MK inh 0.0 and Spn PMK inh 19.0.
CC(OC(=O)c1ccc2ccccc2n1)C(=O)Nc1ccc(N2CCOCC2)cc1 (centres undefined) was read as NADH coupling 5.0%, DPM-DC inhibit inactive, Abs 340nm 1.01, Fluor 339 460 1.09, Spn MK inh 0.0 and Spn PMK inh 14.0.
`Cc1ccc2nc3ccc(N4CCN(C)CC4)nn3c(=O)c2c1` gave NADH coupling 6.0%, DPM-DC inhibit inactive, Abs 340nm 1.09, Fluor 339 460 2.32*, Spn MK inh 0.0 and Spn PMK inh 7.0.
Screening COc1ccccc1Cn1c(-c2ccco2)nc2nc3ccccc3nc21 returned NADH coupling 4.0%, DPM-DC inhibit inactive, Abs 340nm 1.04, Fluor 339 460 1.74, Spn MK inh 9.0 and Spn PMK inh 1.0.
`CN(CCc1ccccn1)C(=O)Nc1ccc(F)cc1` gave NADH coupling 8.0%, DPM-DC inhibit inactive, Abs 340nm 1.07, Fluor 339 460 1, Spn MK inh 8.0 and Spn PMK inh 17.0.

Bioassay records (PubChem)
